Experimental data: PubChem BioAssay (Tox21)
Where “and” joins values, the source holds several entries; their conditions need not be identical. Equal entries are not always repeated. Inconclusive results are not listed. Where a call stands in place of a potency, no number is given. More than one record can exist for a structure, and the calls need not agree. Calls of active or inactive are those of the source. Calls come from the whole dose curve; as a rule, active = well fitted curve in the direction sought with a large enough effect in the repeat runs; inconclusive = weak or mixed curves; inactive = no such curve, though single readings can be large; an effect the other way counts as inactive or inconclusive.

Columns and labels:
[1] = A CellTox Green Cytotoxicity Assay to monitor cytotoxicity in HEK293 cells - 40 hour (AID 1224871); note: nearly all actives have a fitted effect of over 45% in size
Method in brief: (§1)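 Cells (HEK293, 600/well) and dye reagent are dispensed together. After 5 h at 37 C, 23 nL compound is pinned in. Plates stay at 37 C for 40 h with fluorescence read at 0h, 8h, 16h, 24h, 32h and 40h.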

[2] = qHTS RealTime-Glo MT Cell Viability Assay in HEK293 cells - 16 hour (AID 1224872); note: nearly all actives have a fitted effect of over 50% in size; for activity change, negative = cytotoxicity: top concentration of the series differs between compounds
Method in brief: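 Nonlytic real-time viability readout: viable cells convert prosubstrate to NanoLuc substrate, giving luminescence proportional to live cell number. HEK293, 600 cells/well, compound added after 5 h, continuous culture at 37 C.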

[3] = qHTS RealTime-Glo MT Cell Viability Assay in HepG2 cells - 8 hour (AID 1224873); note: nearly all actives have a fitted effect of over 55% in size
Method in brief: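 HepG2 cells (600/well) mixed with RealTime-Glo MT reagent, settled 5 h at 37 C/5% CO2 before compound addition. Nonlytic NanoLuc luminescence from viable-cell prosubstrate reduction read repeatedly during 40 h treatment at 37 C.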

[4] = qHTS RealTime-Glo MT Cell Viability Assay in HEK293 cells - 40 hour (AID 1224874); conditions: RealTime-Glo luminescence; max response: stronger effect = lower value; note: nearly all actives have a fitted effect of over 50% in size
Method in brief: (§2)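 Real-time viability in HEK293: signal arises when living cells convert a prosubstrate for NanoLuc in the medium, so luminescence tracks viable cell number. Compound (23 nL, DMSO) added 5 h post-seeding; kinetic reads at 0–40 h, 37 C.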

[5] = A CellTox Green Cytotoxicity Assay to monitor cytotoxicity in HEK293 cells - 24 hour (AID 1224875); note: nearly all actives have a fitted effect of over 45% in size; for activity change: series mostly up to about 77 µM
Method in brief: as §1

[6] = A CellTox Green Cytotoxicity Assay to monitor cytotoxicity in HepG2 cells - 16 hour (AID 1224876); note: nearly all actives have a fitted effect of over 45% in size
Method in brief: (§3)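 Cells and non-lytic dye reagent are dispensed together (600 HepG2 cells/well) and incubated 5 h before DMSO compound transfer. Kinetic fluorescence is then recorded in the same wells during 40 h at 37 C.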

[7] = qHTS RealTime-Glo MT Cell Viability Assay in HepG2 cells - 32 hour (AID 1224877); note: nearly all actives have a fitted effect of over 55% in size
Method in brief: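 Luminescence read-out: viable HepG2 cells reduce a prosubstrate to a NanoLuc substrate, giving a signal proportional to live cell number. Reads taken at 0, 8, 16, 24, 32 and 40 h of compound exposure at 37 C.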

[8] = A CellTox Green Cytotoxicity Assay to monitor cytotoxicity in HepG2 cells - 24 hour (AID 1224878); note: nearly all actives have a fitted effect of over 45% in size
Method in brief: as §3

[9] = A CellTox Green Cytotoxicity Assay to monitor cytotoxicity in HepG2 cells - 40 hour (AID 1224879); note: nearly all actives have a fitted effect of over 40% in size
Method in brief: as §3

[10] = qHTS RealTime-Glo MT Cell Viability Assay in HEK293 cells - 0 hour (AID 1224880); note: nearly all actives have a fitted effect of over 45% in size; for activity change, negative = cytotoxicity: top concentration of the series differs between compounds
Method in brief: as §2
Potency is the fitted concentration of half-maximal effect.

| SMILES | Potency [1] | Potency [2] | Potency [3] | max response [4] | Potency [5] | Potency [6] | Potency [7] | Potency [8] | Potency [9] | Potency [4] | Potency [10] | activity change, negative = cytotoxicity [10] |
| --- | --- | --- | --- | --- | --- | --- | --- | --- | --- | --- | --- | --- |
| CC(C)OS(C)(=O)=O | inactive | inactive | inactive | 0.77% (inactive) | inactive | inactive | inactive | inactive | inactive | – | – | – |
| O=[N+]([O-])c1cc(C(F)(F)F)c(Cl)c([N+](=O)[O-])c1Cl | 6.16 µM (active) | 6.92 µM (active) | 43.6 µM (active) | – | 7.76 µM (active) | – | 21.9 µM (active) | 24.5 µM (active) | 19.5 µM (active) | 4.9 µM (active) | inactive | – |
| NNC(=O)c1ccccc1 | inactive | inactive | inactive | -4.85% (inactive) | – | inactive | inactive | inactive | inactive | – | inactive | – |
| [Cl][Sn]([c]1ccccc1)([c]1ccccc1)[c]1ccccc1 | 1.65 µM (active) | 0.293 µM (active) | 7.37 µM (active) | – | 1.85 µM (active) | 3.29 µM (active) | 2.61 µM (active) | 2.61 µM (active) | 2.61 µM (active) | 0.233 µM (active) | – | 1.26% [at 15.8 µM] (inactive) |
| CCC(C)c1cc(C(C)(C)C)cc(-n2nc3ccccc3n2)c1O (stereo unspecified) | inactive | inactive | inactive | 9.2% (inactive) | inactive | – | inactive | inactive | inactive | – | inactive | – |
| N#CCCO | inactive | inactive | inactive | 5.8% (inactive) | – | inactive | inactive | inactive | inactive | – | inactive | – |
| c1ccc2cc3c(cc2c1)-c1cccc2cccc-3c12 | inactive | inactive | inactive | 18.7% (inactive) | inactive | inactive | inactive | inactive | – | – | inactive | – |
| O=c1ssc(Cl)c1Cl | 21.9 µM (active) | 17.4 µM (active) | 21.9 µM (active) | – | – | 19.5 µM (active) | 21.9 µM (active) | 19.5 µM (active) | 19.5 µM (active) | 13.8 µM (active) | 24.5 µM (active) | – |
| CN(C)C(=S)S | 9.97 µM (active) and 1.54 µM (active) and 6.92 µM (active) | 1.94 µM (active) and 12.3 µM (active) | inactive | – | – | inactive and 34.7 µM (active) | inactive and 9.77 µM (active) | 22.3 µM (active) and 5.45 µM (active) and 15.5 µM (active) | – | 11.2 µM (active) and 1.73 µM (active) and 9.77 µM (active) | inactive | – |
| COc1ccc([N+](=O)[O-])cc1O | inactive | inactive | inactive | 1.5% (inactive) | – | inactive | inactive | inactive | inactive | – | inactive | – |
| Clc1ccc(C(c2ccc(Cl)cc2)C(Cl)(Cl)Cl)cc1 | 55.3 µM (active) and inactive | 39.2 µM (active) | inactive | – | – | inactive | inactive | inactive | inactive and 54.9 µM (active) | 39.2 µM (active) | inactive | – |
| CC1(C)CN=C(NN=C(/C=C/c2ccc(C(F)(F)F)cc2)/C=C/c2ccc(C(F)(F)F)cc2)NC1 | 49 µM (active) | 49 µM (active) | 24.5 µM (active) | – | – | 24.5 µM (active) | 17.4 µM (active) | 19.5 µM (active) | 15.5 µM (active) | 38.9 µM (active) | – | – |
| Cc1ccc(CCl)cc1 | inactive | inactive | inactive | 2.72% (inactive) | inactive | inactive | inactive | inactive | – | – | inactive | – |
| CCCCCCCCCCCCCC[P+](CCCCCC)(CCCCCC)CCCCCC (tested in a mixture with another compound) | 13.8 µM (active) | 13.8 µM (active) | 49 µM (active) | – | 13.8 µM (active) | – | 24.6 µM (active) | 24.6 µM (active) | 24.6 µM (active) | 3.47 µM (active) | – | – |
| C[As+](C)(C)CC(=O)[O-] | inactive | inactive | inactive | -9.67% (inactive) | inactive | – | inactive | inactive | inactive | – | inactive | – |
| CN(C)CCc1c[nH]c2cccc(O)c12 | inactive | inactive | inactive | -1.01% (inactive) | inactive | inactive | inactive | inactive | – | – | inactive | – |
| CCC[CH2][Sn]([CH2]CCC)([CH2]CCC)[O]C(=O)c1ccccc1 | 0.692 µM (active) | 0.436 µM (active) | 0.776 µM (active) | – | 1.95 µM (active) | – | 0.436 µM (active) | 0.692 µM (active) | 0.549 µM (active) | 0.389 µM (active) | – | – |
| CCCCCCCCCC[N+](C)(C)CCCCCCCCCC | 17.4 µM (active) | 4.36 µM (active) | 19.5 µM (active) | – | 15.5 µM (active) | 12.3 µM (active) | 7.76 µM (active) | 11 µM (active) | – | 0.977 µM (active) | inactive | – |
| CCCN(CCC)CCc1c[nH]c2ccccc12 | inactive | inactive | inactive | -15.2% (inactive) | inactive | – | inactive | inactive | – | – | inactive | – |
| CC(C)(C)OO | inactive | inactive | inactive | 12.3% (inactive) | – | inactive | inactive | inactive | inactive | – | inactive | – |
